Screening results: PubChem, The Scripps Research Institute Molecular Screening Center
Shown are actives, neighbours in structure and some others; about 3.4% of the full set was active somewhere.
MITF primary: blocks human microphthalmia-associated transcription factor; 0.91% of 650,000 active; inhibition, % at 2.6 µM; AlphaScreen MITF homodimerization, bead proximity signal; AID 1259374; O75030; in the data active = inhibition above about 50%;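 note: 0% = vehicle wells with protein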
Target sequence (O75030 whole entry, looked up): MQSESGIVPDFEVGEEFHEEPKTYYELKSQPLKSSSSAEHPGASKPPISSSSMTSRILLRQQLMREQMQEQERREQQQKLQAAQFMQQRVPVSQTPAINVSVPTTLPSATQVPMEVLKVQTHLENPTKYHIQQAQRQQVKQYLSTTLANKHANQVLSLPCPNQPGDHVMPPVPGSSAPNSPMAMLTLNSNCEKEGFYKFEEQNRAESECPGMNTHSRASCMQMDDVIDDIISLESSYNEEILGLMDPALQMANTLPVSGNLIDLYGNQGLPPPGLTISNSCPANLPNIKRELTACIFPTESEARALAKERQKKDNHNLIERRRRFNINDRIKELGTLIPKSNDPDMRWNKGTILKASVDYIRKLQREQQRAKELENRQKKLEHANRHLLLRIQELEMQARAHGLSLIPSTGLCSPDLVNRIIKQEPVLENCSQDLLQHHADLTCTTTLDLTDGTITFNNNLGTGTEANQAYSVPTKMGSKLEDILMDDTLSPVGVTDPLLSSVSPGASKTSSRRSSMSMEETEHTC
FBW7 act: activators of human E3 ligase FBW7. AlphaScreen FBW7–phospho-cyclin E peptide binding, activator screen. normalized activity (activation), % at 26.1 µM. Q969H0. AID 1259310. 0.13% of 650,000 active; in the data active = normalized activity above about 1.9%;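 note: purified mutant Fbw7 with reduced substrate affinity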
GPR151 ag: activates the human receptor GPR151. 1% of 650,000 active. PathHunter beta-arrestin GPR151 cells, luminescence. activation, % at 11.2 µM. Q8TDV0; in the data active = activation above about 4.9%;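 note: 0% = median of compound wells and 100% = cells with positive control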
TEAD-YAP inh: TEAD-YAP interaction inhibition; HEK-TIYL cells, TEAD-Gal4/YAP UAS-luciferase luminescence; inhibition, % at 9.12 µM; 1.4% of 640,000 active; AID 1259422; in the data active = inhibition above about 32%;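 note: 0% = median of test compound wells and 100% = reference inhibitor wells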
GPR151 conf act: human GPR151 activation, confirmation screen; shares compounds with GPR151 ag; GPR151 PathHunter beta-arrestin cells, luminescence, 90 min; % of EA-reagent control over plate median; activation, % at 11.2 µM; 6,700 tested, under 10 active;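 active = mean percent activation across replicates above the confirmation screen cutoff of 4.91%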
GPR119 counter: GPR119 activation, counter-screen for GPR151 activators. shares compounds with GPR151 ag. GPR119 PathHunter beta-arrestin cells, luminescence, 90 min; 0 = compound-well median, 100 = enzyme-acceptor control. activation, % at 11.2 µM. 0.3% of 6,700 active;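 active = mean percent activation in the counterscreen above 29.09%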;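 note: counterscreen on off-target GPR119 to flag nonselective hits from the GPR151 activator screen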
* hit, by the source's call.

How did CC(Cc1ccccc1)N=C1SCC(=O)N1Cc1ccccc1 (centres undefined) do in these assays?
MITF primary: -19; FBW7 act: 0; GPR151 ag: 7.6*; TEAD-YAP inh: -1; GPR151 conf act: 0; GPR119 counter: 1

Results for O=C(Cc1cccnc1)N[C@H](Cc1ccc(Cl)cc1)c1nc2ccc(-c3cn[nH]c3)cc2c(=O)[nH]1 ?
MITF primary: 4; FBW7 act: 0; GPR151 ag: 5.5*; TEAD-YAP inh: 9; GPR151 conf act: 1; GPR119 counter: 12

What do the screens show for `CC(=O)Nc1ccc(Nc2ncnc3nc(N4CCc5ccccc5C4)[nH]c23)cc1`?
MITF primary: 7; FBW7 act: 1; GPR151 ag: -2; TEAD-YAP inh: -6

How did COC(=O)c1cc(CNC(=O)C2Cc3ccccc3O2)cc(NC(=O)Cc2ccccc2)c1 (centres undefined) do in these assays?
MITF primary: 4; FBW7 act: 0; GPR151 ag: 0; TEAD-YAP inh: 2

What do the screens show for `C=CCc1ccccc1OCCOc1ccc([N+](=O)[O-])cc1/C=N/NC(N)=O`?
MITF primary: -4; FBW7 act: 0; GPR151 ag: 6.2*; TEAD-YAP inh: -1; GPR151 conf act: 0; GPR119 counter: -7

How did Cc1cccc(Nc2nc(N3CCCC3)nc(N3CCCC3)n2)c1 do in these assays?
MITF primary: 4; FBW7 act: 0; GPR151 ag: 5.6*; TEAD-YAP inh: 1; GPR151 conf act: 1; GPR119 counter: 4

How did C#CCOc1cc(Br)c(C=O)cc1OCC do in these assays?
MITF primary: 2; FBW7 act: 0; GPR151 ag: 1; TEAD-YAP inh: 3

How did O=C(Nc1cc(C(F)(F)F)ccc1Cl)c1nn2c(c1Br)NC(c1ccccc1)CC2C(F)(F)F (centres undefined) do in these assays?
MITF primary: 5; FBW7 act: 0; GPR151 ag: -1; TEAD-YAP inh: -6

What do the screens show for `COc1ccc(-c2noc(CN3CCN(C(C)=O)CC3)n2)cc1`?
MITF primary: 10; FBW7 act: 0; GPR151 ag: -1; TEAD-YAP inh: 8

What do the screens show for `O=C(NC1CCN(C(=O)Nc2cccc(F)c2)CC1)c1cccc(F)c1`?
MITF primary: -2; FBW7 act: 0; GPR151 ag: 0; TEAD-YAP inh: 8

How did CCn1c(=N)c(C(=O)NC2CCCC2)cc2c(=O)n3cccc(C)c3nc21 do in these assays?
MITF primary: 0; FBW7 act: 0; GPR151 ag: 1; TEAD-YAP inh: 14

Results for COCCn1c(C)cc2c(c1=O)C(c1ccc(Cl)cc1)C(C(=O)OC)=C(N)O2 (centres undefined) ?
MITF primary: -3; FBW7 act: 0; GPR151 ag: 0; TEAD-YAP inh: 8

What do the screens show for `CCc1ccccc1NC(=O)CSc1nc2nc(C)c(Cc3ccc(F)cc3Cl)c(C)n2n1`?
MITF primary: -13; FBW7 act: 0; GPR151 ag: 0; TEAD-YAP inh: 8

What do the screens show for `Cc1cc(Nc2ccc3c(c2)OCO3)nc(Nc2ccc(N3CCOCC3)cc2)n1`?
MITF primary: 18; FBW7 act: 0; GPR151 ag: 10.0*; TEAD-YAP inh: 93*; GPR151 conf act: 2; GPR119 counter: 71*

How did N#CCCn1cc(/C=N/O)c(-c2ccccc2)n1 do in these assays?
MITF primary: 13; FBW7 act: 0; GPR151 ag: 2; TEAD-YAP inh: 0

How did CCn1c2ccccc2n2c(=O)n(CC(=O)NC3CCCCC3)nc12 do in these assays?
MITF primary: -10; FBW7 act: 0; GPR151 ag: 1; TEAD-YAP inh: -5

How did C/C(=N\NC(=O)c1ccc(CN2c3cccc4cccc(c34)S2(=O)=O)cc1)c1ccco1 do in these assays?
MITF primary: 4; FBW7 act: 0; GPR151 ag: 2; TEAD-YAP inh: -2

What do the screens show for `COc1ccc(NC(=O)COc2ccc(C3C(C#N)=C(N)Oc4n[nH]c(C)c43)cc2)cc1` (centres undefined)?
MITF primary: 10; FBW7 act: 0; GPR151 ag: 10.0*; TEAD-YAP inh: -7; GPR151 conf act: 1; GPR119 counter: -8

What do the screens show for `Cc1ccccc1C(=O)N/N=C/c1ccc(OCC(=O)N2CCCCC2)cc1`?
MITF primary: 12; FBW7 act: 0; GPR151 ag: 6.7*; TEAD-YAP inh: 4; GPR151 conf act: 1; GPR119 counter: 8

How did CCOC(=O)c1c(N)sc(C)c1-c1cccc(Cl)c1 do in these assays?
MITF primary: 2; FBW7 act: 0; GPR151 ag: 0; TEAD-YAP inh: 2

Results for COc1ccc(CNC2C3CC4CC(C3)CC2C4)c(OC)c1 (centres undefined) ?
MITF primary: 5; FBW7 act: 0; GPR151 ag: 5.6*; TEAD-YAP inh: 5; GPR151 conf act: 0; GPR119 counter: -6

Results for CSCCC(NCCC(O)c1ccccc1)C(=O)O (centres undefined) ?
MITF primary: 2; FBW7 act: 0; GPR151 ag: 0; TEAD-YAP inh: 8

Results for CCC(Sc1nc2nc(C)c(Cc3ccc(F)cc3Cl)c(C)n2n1)C(=O)Nc1ccccc1OC (centres undefined) ?
MITF primary: -9; FBW7 act: 0; GPR151 ag: 5.4*; TEAD-YAP inh: -11; GPR151 conf act: 0; GPR119 counter: 6

Results for CCCSc1ncnc2c1c(-c1ccccc1)cn2-c1cccc(F)c1 ?
MITF primary: -7; FBW7 act: 0; GPR151 ag: 7.6*; TEAD-YAP inh: -4; GPR151 conf act: 0; GPR119 counter: 13

How did Cc1ncc2c(c1CNC(=O)CN1CCCCC1)CCN(C(=O)c1ccccc1)C2 do in these assays?
MITF primary: 7; FBW7 act: 0; GPR151 ag: 0; TEAD-YAP inh: 6

Results for Cc1ccccc1C(=O)NC(C)c1ccc2c(c1)OCCO2 (centres undefined) ?
MITF primary: -4; FBW7 act: 0; GPR151 ag: 1; TEAD-YAP inh: -10

How did COc1ccc(C2CC(=O)C3=C(C2)Nc2ccccc2N(C(=O)C(F)(F)F)C3c2ccccc2)cc1 (centres undefined) do in these assays?
MITF primary: -11; FBW7 act: 0; GPR151 ag: 5.1*; TEAD-YAP inh: 5; GPR151 conf act: 1; GPR119 counter: 3

What do the screens show for `COc1cccc(C(=O)NCCCc2ccc(N(C)C)cc2)c1OC`?
MITF primary: 2; FBW7 act: 0; GPR151 ag: 5.3*; TEAD-YAP inh: -18; GPR151 conf act: -1; GPR119 counter: -5

What do the screens show for `N#CCCn1cc(C=O)c(-c2ccc(-c3ccccc3)cc2)n1`?
MITF primary: 1; FBW7 act: 0; GPR151 ag: 5.5*; TEAD-YAP inh: -12; GPR151 conf act: 0; GPR119 counter: -6
